# Measured values: PubChem BioAssay (NCATS)
# Inconclusive results are not listed. Entries that show only a call come without a potency. Calls of active or inactive are those of the source. Unless noted, the call rests on the fitted dose curve; in most records, active means well fitted inhibition curve with a large enough effect; inconclusive means small, poorly fitted or top-dose-only effect; inactive means no such curve, though single readings can be large or run the other way.
# Tests used:
# [1] = target: Aldehyde dehydrogenase, mitochondrial (Homo sapiens) (UniProt P05091); assay: qHTS for Inhibitors of the Aldehyde Dehydrogenase Family (ALDH2) Confirmatory screens (AID 2061303; active means well fitted inhibition curve with a large enough effect; title and protocol of this record describe different tests; further: nearly all actives have a fitted effect of over 45% in size; further: potency means the concentration at half of the fitted maximal effect)
# [2] = target: Retinal dehydrogenase 2 (Homo sapiens) (UniProt O94788); assay: qHTS for Inhibitors of the Aldehyde Dehydrogenase Family (ALDH1A2) Confirmation screens (AID 2061314); further: nearly all actives have a fitted effect of over 65% in size; further: potency means the concentration at half of the fitted maximal effect
# [3] = target: Retinaldehyde dehydrogenase 3 (Homo sapiens) (UniProt P47895); assay: qHTS for Inhibitors of the Aldehyde Dehydrogenase Family (ALDH1A3) Primary screen (AID 2061315)
# [4] = target: Aldehyde dehydrogenase 1A1 (Homo sapiens) (UniProt P00352); assay: qHTS for Inhibitors of the Aldehyde Dehydrogenase Family (ALDH1A1) Confirmatory screens (AID 2061316); further: nearly all actives have a fitted effect of over 65% in size; further: potency means the concentration at half of the fitted maximal effect
# [5] = target: Retinaldehyde dehydrogenase 3 (Homo sapiens) (UniProt P47895); assay: qHTS for Inhibitors of the Aldehyde Dehydrogenase Family (ALDH1A3) Confirmatory screens (AID 2061311); further: nearly all actives have a fitted effect of over 60% in size; further: potency means the concentration at half of the fitted maximal effect
# [6] = qHTS for Inhibitors of the Aldehyde Dehydrogenase Family (ALDH1A2, ALDH1A3, ALDH2, ALDH3A1) (AID 2061307); further: nearly all actives have a fitted effect of over 50% in size
structure (smiles),measurement,setting,value
O=C(NC1CC(=O)N(c2ccccc2)C1)c1ccc(S(=O)(=O)N2CCOCC2)cc1 (configuration not stated),Potency,[1],inactive
same,Potency,[2],inactive
Cc1ccsc1CN(C)c1ncnc2ccc(-c3ccoc3C)cc12,Potency,[1],inactive
same,Potency,[2],11.3 µM (active)
same,Potency,[3],inactive
CC(=O)c1ccc(NC(=O)c2cc(-c3ccc(C)s3)nc3ccccc23)cc1,Potency,[1],inactive
same,Potency,[2],inactive
CC(C)N1CCc2c(sc(NC(=O)C3CC3)c2-c2nc3ccccc3s2)C1,Potency,[1],inactive
same,Potency,[2],5.65 µM (active)
same,Potency,[3],inactive
same,Potency,[4],7.98 µM (active)
O=C(CCC#CCSc1nnc(-c2cccc3ccccc23)o1)c1ccccc1,Potency,[1],20.1 µM (active)
same,Potency,[3],inactive
O=C(Nc1cccc(-c2ccc(N3CCOCC3)nn2)c1)Nc1cccc(C(F)(F)F)c1,Potency,[1],inactive
same,Potency,[5],inactive
same,Potency,[4],inactive
CC(C)c1ccc(NC(=O)N2CCN(c3ccc(Cl)c(Cl)c3)CC2)cc1,Potency,[1],inactive
same,Potency,[4],inactive
O=S1(=O)N=C(Sc2ccc3c(c2)OCCO3)c2ccccc21,Potency,[1],inactive
same,Potency,[3],inactive
Oc1ccc(Nc2nc(-c3ccncc3)nc3ccccc23)cc1F,Potency,[1],inactive
same,Potency,[3],inactive
O=C1c2ccccc2NC(c2ccc(-c3cccs3)o2)N1O (configuration not stated),Potency,[1],11.2 µM (active)
same,Potency,[2],7.98 µM (active)
same,Potency,[3],inactive
same,Potency,[4],6.34 µM (active)
CC(=O)Nc1sc2c(c1-c1nc3ccccc3s1)CCN(Cc1ccccc1)C2,Potency,[1],inactive
same,Potency,[5],25.1 µM (active)
same,Potency,[3],inactive
CC(C)NC(=O)c1nc(-c2cccnc2)c2cnccn12,Potency,[1],inactive
same,Potency,[4],inactive
COc1ccc(-c2ccc(CNc3ccc4[nH]c(=O)[nH]c4c3)o2)cc1Cl,Potency,[1],1.82 µM (active)
same,Potency,[4],7.26 µM (active)
CN(C)C(C(=O)N1CCN(c2ccc(C#N)cc2)CC1)c1ccccc1F (configuration not stated),Potency,[6],inactive
COc1cc(O)c(C(CC(=O)N2CC(C)CC(C)C2)c2cccc(OC(C)C)c2)c(OC)c1 (configuration not stated),Potency,[6],12.7 µM (active)
COc1cccc(-c2nc(CNc3cccc(C(C)=O)c3)cs2)c1,Potency,[6],10 µM (active)
N[C@H](Cc1cscn1)C(=O)Nc1cccc(-c2nn3c(=O)cc(N4CCNCC4)nc3s2)c1,Potency,[6],inactive
CCOC(=O)N1CCN(Cc2nc3cc(NC(=O)CC(C)C)ccc3n2C(C)C)CC1,Potency,[6],inactive
Oc1[nH]c2ccccc2c1N=NC(=S)Nc1ccc2c(c1)CCC2,Potency,[6],inactive
Cc1cccc(C)c1Nc1c(-c2ccccn2)nc2ccc(Cl)cn12,Potency,[6],inactive
COc1ccc(-c2nn(-c3ccccc3)cc2C(=O)Nc2ccccc2OC)cc1,Potency,[6],inactive
CN(C)Cn1c(O)c(N=NC(=O)c2cccnc2)c2ccccc21,Potency,[6],inactive
COc1cc(O)c(C(CC(=O)N2CC(C)CC(C)C2)c2ccccc2Cl)c(OC)c1 (configuration not stated),Potency,[6],1 µM (active)
COc1ccccc1Nc1ccc2c(O)cc(S(=O)(=O)O)cc2c1,Potency,[6],31.6 µM (active)
NCC(=O)Nc1cc(-c2nn3c(=O)cc(N4CCNCC4)nc3s2)ccn1,Potency,[6],inactive
COCCCNC(=O)c1cc2cc(S(=O)(=O)N(C)C)ccc2n1C,Potency,[6],inactive
COc1ccc(-n2ncc3c2CCCC3NC(=O)c2cccc(C(F)(F)F)c2)cc1 (configuration not stated),Potency,[6],11.3 µM (active)
Cc1c(Cl)cccc1-n1c(CCC(=O)O)ccc1-c1cccs1,Potency,[6],6.34 µM (active)
O=C(Nc1ccccc1OC(F)(F)F)c1csc(-c2ccc(F)cc2)n1,Potency,[6],inactive
O=C(Nc1ccncc1)c1cccs1,Potency,[6],inactive
Cc1nc2cc(NS(=O)(=O)c3cc(C(=O)O)ccc3C)ccc2o1,Potency,[6],12.6 µM (active)
COc1ccc(-c2ccncc2)cc1OC,Potency,[6],inactive
Nc1nc(NCc2ccccc2)c2ccccc2n1,Potency,[6],10 µM (active)
CCOc1ccc2[nH]c(=O)c(CN(Cc3nnnn3Cc3ccco3)C3CCCCC3)cc2c1,Potency,[6],0.896 µM (active)
CCc1ccc(NC(=O)c2cc3c(=O)n(Cc4cccnc4)ccc3nc2C)cc1,Potency,[6],inactive
Cc1cccc(NC(=O)CSCC(=O)Nc2ccc(F)cc2)c1,Potency,[6],inactive
CCN1C(=O)c2ccccc2S(=O)c2ccc(C(=O)NCc3ccccc3Cl)cc21 (configuration not stated),Potency,[6],12.7 µM (active)
COC(=O)c1ccc(S(=O)(=O)N2CCC(c3nc4ccccc4s3)CC2)cc1,Potency,[6],inactive
O=C(Nc1cccc(Oc2ncccn2)c1)c1cccc(C(F)(F)F)c1,Potency,[6],inactive
O=C(NCc1ccccc1Cl)c1ccc(-c2nn[nH]n2)cc1,Potency,[6],inactive
COc1cc(O)c(C(CC(=O)N2CC(C)CC(C)C2)c2cccc(NS(C)(=O)=O)c2)c(OC)c1 (configuration not stated),Potency,[6],3.66 µM (active)
O=C(N/N=C/c1ccco1)c1cccc(F)c1,Potency,[6],inactive
COC(=O)c1ccc(CN2CCC(N(CCc3ccccc3)Cc3ccccc3)CC2)cc1,Potency,[6],inactive
Cc1cccc(Nc2nc(-c3ccccc3)c3cc(Cl)ccc3n2)c1,Potency,[6],12.6 µM (active)
COC(=O)c1ccc(CNc2ncnc3ccccc23)cc1,Potency,[6],0.708 µM (active)
Cc1ccc(-c2cc(-c3c(Cc4ccc(S(N)(=O)=O)c(F)c4)c(CC4CC4)nn3-c3nc(C(=O)O)cs3)ccc2F)s1,Potency,[6],17.9 µM (active)
Cc1ccccc1C(=O)N1CCc2cc(-c3nc(NC(=O)CC4CCOCC4)sc3C)ccc21,Potency,[6],4.47 µM (active)
CN(C)CC(=O)NC1CCCc2c1cnn2-c1ccc(OCCOCCOCCNC(=O)OC(C)(C)C)cc1 (configuration not stated),Potency,[6],inactive
O=C(CN1CCC(CCc2ccccc2)CC1)Nc1ccccc1,Potency,[6],15.8 µM (active)
O=C(Nc1cccc(Nc2ccccc2)c1)c1ccc(-c2cccc([N+](=O)[O-])c2)o1,Potency,[6],1.27 µM (active)
O=C1Cc2cc(S(=O)(=O)N3CCN(c4ccc(C(=O)O)cc4)CC3)ccc2N1,Potency,[6],inactive
COc1ccc(NC(=O)C2CCN(c3ccc(Sc4ccc(C)cc4)nn3)CC2)cc1,Potency,[6],inactive
